Assay outcomes as filed in PubChem BioAssay.
JMJD2E inh – blocks human JMJD2E demethylase activity; B2RXH2; JMJD2E catalytic domain, FDH-coupled NADH fluorescence (FDH is formaldehyde dehydrogenase); Potency, µM (highest dose often 57.1 µM), actives largely listed as inhibitors; actives 1.6% (n = 230,000); active means well fitted inhibition curve with a large enough effect, not every such curve was filed as active; inconclusive means small, poorly fitted or top-dose-only effect, or another doubt; inactive means no such curve, though single readings can be large or run the other way; further: nearly all actives have a fitted effect of over 50% in size
hERG WT inh – inhibitors of human wildtype KCNH2 potassium channel; Q12809; U2OS, BacMam KCNH2, thallium flux FluxOr; active compounds read low; activity change, % at 1.84 µM; actives 0.37% (n = 340,000); AID 720551;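 active means maximum activity change below -70%; inconclusive means maximum activity change between -70% and -50%; inactive means maximum activity change above -50%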
Target sequence (Q12809 whole entry, looked up): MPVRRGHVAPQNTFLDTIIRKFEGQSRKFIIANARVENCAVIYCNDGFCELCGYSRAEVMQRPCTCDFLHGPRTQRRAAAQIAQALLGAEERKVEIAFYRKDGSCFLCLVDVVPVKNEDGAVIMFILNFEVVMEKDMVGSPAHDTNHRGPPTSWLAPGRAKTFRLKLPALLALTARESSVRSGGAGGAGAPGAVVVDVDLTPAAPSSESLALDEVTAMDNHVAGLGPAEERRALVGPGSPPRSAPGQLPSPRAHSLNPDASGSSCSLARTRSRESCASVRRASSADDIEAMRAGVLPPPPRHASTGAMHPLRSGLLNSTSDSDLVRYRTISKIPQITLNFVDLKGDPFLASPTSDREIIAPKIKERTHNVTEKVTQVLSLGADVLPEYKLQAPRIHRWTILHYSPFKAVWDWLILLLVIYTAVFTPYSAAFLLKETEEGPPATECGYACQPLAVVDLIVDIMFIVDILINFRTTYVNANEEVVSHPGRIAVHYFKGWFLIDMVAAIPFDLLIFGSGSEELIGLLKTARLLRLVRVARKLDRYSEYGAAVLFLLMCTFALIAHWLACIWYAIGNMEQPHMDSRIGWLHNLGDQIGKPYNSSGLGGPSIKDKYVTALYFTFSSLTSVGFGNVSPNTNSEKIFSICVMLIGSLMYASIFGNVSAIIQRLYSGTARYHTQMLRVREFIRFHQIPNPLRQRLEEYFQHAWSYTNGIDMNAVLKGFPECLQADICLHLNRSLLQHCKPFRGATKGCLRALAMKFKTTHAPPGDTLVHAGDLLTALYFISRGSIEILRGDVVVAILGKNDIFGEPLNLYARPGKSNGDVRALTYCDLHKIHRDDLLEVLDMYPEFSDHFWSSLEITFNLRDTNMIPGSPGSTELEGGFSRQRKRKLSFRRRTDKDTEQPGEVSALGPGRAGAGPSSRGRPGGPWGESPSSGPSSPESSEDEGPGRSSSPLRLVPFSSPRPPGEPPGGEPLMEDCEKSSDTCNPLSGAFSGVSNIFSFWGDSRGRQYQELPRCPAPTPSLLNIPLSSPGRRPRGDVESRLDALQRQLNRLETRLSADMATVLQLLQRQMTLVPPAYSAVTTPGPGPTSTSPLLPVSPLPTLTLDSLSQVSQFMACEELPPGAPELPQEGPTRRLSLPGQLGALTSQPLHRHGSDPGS
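U2OS cells were transduced with wild-type KCNH2 virus (2.03 x 10^8 / mL) for 4 h at room temperature, then cultured overnight at 37 C. Thallium flux was read with FluxOr dye. Rate constants were normalized to DMSO controls.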
Six1-Eya2 blk – inhibitors of human Six1/Eya2 interaction; actives 0.56% (n = 360,000); activity change, % (concentration not given with the values); AID 651725; AlphaScreen GST-Six1/His-Eya2 binding, biochemical; active compounds read low
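Six1/Eya2 binding was read as AlphaScreen signal after compounds were pinned into GST-Six1 plus His-tagged Eya2 (5X stock 250/500 nM) in pH 8.0 Tris/NaCl/TCEP buffer, beads added, then incubated 1 h, 37 C, dark.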
KCNH2 3.1 inh – KCNH2 3.1 (human) potassium channel inhibition; actives 0.95% (n = 340,000); U2OS KCNH2 3.1, thallium flux FluxOr; active compounds read low; activity change, % (tested at about 1.8 µM);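 active means maximum activity change below -70%; inconclusive means maximum activity change from -70% to -50%; inactive means maximum activity change above -50%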;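 further: thallium influx rate constant from kinetic fluorescence after stimulation buffer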
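Thallium flux via FluxOr fluorescence (Red40 quencher, 45 min loading) in U2OS cells virally expressing the KCNH2 3.1 isoform (1.77 x 10^8 /mL virus, overnight at 37 C). Rate constants from 2-min kinetic reads post-stimulation, normalised to positive and negative controls.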
CtBP-E1A inh – CtBP/E1A binding inhibition | AlphaScreen GST-E1A/His-CtBP binding, 1536-well; active compounds read low | activity change, % (concentration not given with the values) | actives 0.49% (n = 340,000)
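Protein mix (5X: 125 nM each GST-E1A, His-CtBP) was incubated with pinned compound 2 h at 37 deg C in dark, in 50 mM Tris pH 8.0 buffer with 300 mM NaCl. Glutathione donor and nickel acceptor beads followed; AlphaScreen signal read after 1 h.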
Each line names hits and unclear results; the compound was inactive in the other large screens. Most compounds without a hit are left out; they make up all but 2% or so of the library. Unless noted, no stated cut-off is given here; in the data, active means activity change below about -65%; inconclusive means mostly about -30% to -63%; inactive means weaker than that.

COC(=O)C1C2C=CC3(CN(c4cccc(Cl)c4)C(=O)C13)O2 (stereo unspecified)	none
CCCOc1ccc(C(=O)CCC(=O)OCC(=O)N2CC(=O)Nc3ccccc32)cc1	none
Cc1ccnc(NC(=O)c2cccc(S(=O)(=O)N3CCN(c4ccc(F)cc4)CC3)c2)c1	KCNH2 3.1 inh -72, CtBP-E1A inh inconclusive (no result: JMJD2E inh)
CN(C)c1ccc(C=C2C=CC=C2)cc1	Six1-Eya2 blk -66 (no result: JMJD2E inh)
COc1ccc(CCNC(=S)NCc2cccs2)cc1OC	none
O=C(NC1CCCCC1)c1ccc2c(c1)OCO2	none (no result: JMJD2E inh)
O=C1N/C(=N/N=C/c2ccccc2)SC1(c1ccccc1)c1ccccc1	none
CCOC(=O)c1c(-c2ccc(C)cc2)csc1NC(=O)CCN1CCOCC1	JMJD2E inh 31.6µM
Cc1ccccc1-c1ccc(Nc2ccc(N3CCOCC3)cc2)nn1	Six1-Eya2 blk inconclusive, KCNH2 3.1 inh -73.4
O=C(O)/C=C/c1ccc2c(-c3ccccc3)onc2c1	hERG WT inh -126
CC/C(=N/NC(=O)c1ccc(Br)cc1)c1ccc(OCCN2CCOCC2)cc1	none
COc1ccc(Nc2nc(N)nc(CN3CCN(c4ccc(F)cc4)CC3)n2)cc1	KCNH2 3.1 inh -77.0
CCN(CC)c1ccc(/C=N/Nc2cccc(C)c2)c(O)c1	JMJD2E inh inconclusive, Six1-Eya2 blk inconclusive
COc1cc(/C=N/NC(=O)C[n+]2ccccc2)cc(OC)c1OC(C)=O	none
O=C(NC(=S)NNC(=O)c1ccccc1O)c1ccc([N+](=O)[O-])cc1	Six1-Eya2 blk -86 (no result: JMJD2E inh, CtBP-E1A inh)
COc1ccccc1/C=C/C=N/n1c(-c2n[nH]c3c2CCC3)n[nH]c1=S	JMJD2E inh inconclusive (no result: CtBP-E1A inh)
COC(=O)[C@]1(C)N[C@H](c2ccc(-c3cccc(Cl)c3)cc2)[C@@H]2C(=O)N(C)C(=O)[C@@H]21	none (no result: JMJD2E inh)
CC(=O)Nc1ccc(Nc2ncnc(N)c2[N+](=O)[O-])cc1	none
Cc1ccc(/C=C(\NC(=O)c2ccccc2)C(=O)NCCc2ccccn2)o1	none
CN1CCc2c(sc3c2C(=O)NC(c2ccccc2)N3)C1 (stereo unspecified)	JMJD2E inh inconclusive
CCOc1ccc(C2NC(=O)c3ccccc3O2)cc1OCC (stereo unspecified)	none (no result: JMJD2E inh)
O=C(CNS(=O)(=O)c1cccc(Cl)c1)Nc1ccc(-c2nc3ccccc3s2)cc1	JMJD2E inh inconclusive, KCNH2 3.1 inh -74
Cc1ccc2nc(-c3ccccn3)oc2c1	JMJD2E inh inconclusive
CCOc1ncccc1C(=O)OC(C)C(=O)NC(=O)NC1CCCCC1 (stereo unspecified)	none
O=C(Oc1ccc(C(=S)N2CCOCC2)cc1)c1ccccc1	Six1-Eya2 blk inconclusive
CC(CC(=O)Nc1ccc(F)c([N+](=O)[O-])c1)c1ccccc1 (stereo unspecified)	none
O=C(O)C[C@@H]1C(=O)O[C@@H]2C(COC(=O)c3cc(O)c(O)c(O)c3)O[C@@H](OC(=O)c3cc(O)c(O)c(O)c3)[C@@H](OC(=O)c3cc(O)c(O)c4c3[C@H]1[C@H](O)C(=O)O4)[C@H]2OC(=O)c1cc(O)c(O)c(O)c1 (stereo partly specified)	JMJD2E inh 0.71µM (no result: hERG WT inh, Six1-Eya2 blk, KCNH2 3.1 inh, CtBP-E1A inh)
O=[N+]([O-])c1ccc(N2CCN(C(=S)NCc3ccc(Cl)cc3)CC2)cc1	KCNH2 3.1 inh -93 (no result: CtBP-E1A inh)
COc1ccccc1NS(=O)(=O)c1ccc(NC(=O)Cc2cccs2)cc1	none
COc1ccccc1NC(=O)Nc1ccc(-n2ccc(C(F)(F)F)n2)cc1	JMJD2E inh inconclusive, hERG WT inh -124.5, KCNH2 3.1 inh -201.5
CC(NC(=O)C(=O)N1CCOCC1)C(c1cccs1)N1CCN(c2ccccc2F)CC1 (stereo unspecified)	KCNH2 3.1 inh -122 (no result: JMJD2E inh)
CC(C)Cc1cc(CN2CCC(CO)(Cc3cccc(C(F)(F)F)c3)CC2)[nH]n1	hERG WT inh -104.9, KCNH2 3.1 inh -82.5
COc1ccc(C(CNC(=O)c2ccc(S(=O)(=O)N3CC(C)CC(C)C3)cc2)N(C)C)cc1 (stereo unspecified)	hERG WT inh -82.5 (no result: JMJD2E inh)
O=C(NC1=C(Nc2ccc(Cl)cc2)C(=O)c2ccccc2C1=O)c1ccccc1	JMJD2E inh inconclusive, Six1-Eya2 blk inconclusive, CtBP-E1A inh inconclusive
COc1ccc(CN(C)CCCn2ccc(NC(=O)OCc3ccccc3)nc2=O)cc1OC	none (no result: JMJD2E inh)
COCCCN=C1NN=C(c2cc(C)n(-c3ccccc3F)c2C)CS1	JMJD2E inh 32µM
O=C(CCN1C(=O)c2ccccc2C1=O)NC(=S)Nc1cccc(Cl)c1	KCNH2 3.1 inh -72
CC(C)(C)OC(=O)CNC(=O)c1nc[nH]c1C(=O)N1CCc2ccccc2C1	KCNH2 3.1 inh -70.6 (no result: JMJD2E inh)
S=c1[nH]nc(-c2ccccn2)n1/N=C/c1cccc2ccccc12	JMJD2E inh inconclusive, Six1-Eya2 blk -67.5, CtBP-E1A inh inconclusive
C/C(=N\Nc1cc(-c2ccccc2)nc(-c2ccccc2)n1)c1ccc(O)c(C)c1	none
CCN(CC)c1ccc(/C=N/N2CCN(Cc3ccccc3)CC2)c(O)c1	Six1-Eya2 blk -75, CtBP-E1A inh inconclusive
COc1cc(NC(=O)c2cc(OC)c(OC)c(OC)c2)c(OC)cc1NC(=O)CN1CCCCC1	none
Cc1ccc(N=Nc2cc(C)ccc2O)c(C)c1	Six1-Eya2 blk inconclusive, CtBP-E1A inh inconclusive (no result: JMJD2E inh)
COc1cc(/C=N/OCC(=O)NC23CC4CC(CC(C4)C2)C3)ccc1OCc1ccccc1	none
N#C/C(=C\c1ccc(O)c(O)c1)C(=O)OCCc1cccs1	JMJD2E inh 22µM (no result: hERG WT inh, Six1-Eya2 blk, KCNH2 3.1 inh, CtBP-E1A inh)
O=c1c(-c2ccc([N+](=O)[O-])cc2)coc2c(O)c(O)ccc12	JMJD2E inh 14.1µM
O=C(Nc1cc(Cl)ccc1Oc1ccccc1)c1cnccn1	none
O=C(c1n[nH]c2ccccc12)N1CCN(S(=O)(=O)c2ccc3ccccc3c2)CC1	none
CN1CCN(C2Cc3ccc(F)cc3Sc3cc(F)c(Cl)cc32)CC1 (stereo unspecified)	KCNH2 3.1 inh -88 (no result: JMJD2E inh)
Cc1nn(S(=O)(=O)N2CCCCC2)c(C)c1Br	none
O=C(N/N=C(\c1ccccc1)c1cccnc1)c1cccc(F)c1	Six1-Eya2 blk -79.7 (no result: JMJD2E inh)
Cc1cc(NS(=O)(=O)c2cn(C)nc2C)no1	hERG WT inh -135 (no result: JMJD2E inh)
Cc1cc(NC(=O)CSCC(=O)N(c2ccc(F)cc2)C(C(=O)NC2CCCCC2)c2ccc(O)c(O)c2)no1 (stereo unspecified)	none
O=C(NCC1CC1)Nc1ccc(Cl)cc1	none (no result: JMJD2E inh, CtBP-E1A inh)
COc1cccc(CC2(CO)CCCN(Cc3c(C)cc(C)cc3-n3cccn3)C2)c1 (stereo unspecified)	hERG WT inh -124.0, KCNH2 3.1 inh -101.6 (no result: CtBP-E1A inh)
COc1ccccc1C(=O)Nc1cccc(NC(=O)c2ccccc2C)c1	none (no result: JMJD2E inh)
CCOc1ccc(C(=O)C(C)OC(=O)Cn2[nH]c(=O)c3ccccc3c2=O)cc1 (stereo unspecified)	KCNH2 3.1 inh -73.2 (no result: JMJD2E inh)
OCCN1CCN(C(=S)Nc2ccc(SC(F)F)cc2)CC1	none
COc1ccccc1N1CCN(C(=O)CSc2nnc3n2C(C)(C)Cc2ccccc2-3)CC1	none
